Source: PubChem BioAssay
KinaseGlo FLuc = Kinase-Glo luciferase inhibition (counter-screen). Potency, µM (doses to about 38.3 µM), for inactives: at the highest dose activity change, negative = inhibition, hits mostly inhibitors. AID 1379. 200,000 tested, 0.28% active. Q27757. Kinase-Glo luciferase, ATP luminescence, 8 min; also: nearly all actives have a fitted effect of over 60% in size
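Light output from Kinase-Glo luciferase with luciferin and 10 uM ATP in 50 mM imidazole pH 7.2, KCl, MgCl2, Tween 20, BSA; compound pin-delivered, 8-min ambient incubation, then luminescence read.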
RORgamma inh = blocks mouse ROR gamma transcriptional activity | Potency, µM (titrated, usually from 53.6 µM), without a hit: top-dose activity change, negative = inhibition, usual class: inhibitors | P51450 | AID 2551 | 310,000 tested, 5.4% active | Drosophila S2 Gal4-RORgamma UAS-luciferase reporter, 20 h; also: nearly all actives have a fitted effect of over 60% in size
Target sequence (P51450 whole entry, looked up, the tested form may be a part): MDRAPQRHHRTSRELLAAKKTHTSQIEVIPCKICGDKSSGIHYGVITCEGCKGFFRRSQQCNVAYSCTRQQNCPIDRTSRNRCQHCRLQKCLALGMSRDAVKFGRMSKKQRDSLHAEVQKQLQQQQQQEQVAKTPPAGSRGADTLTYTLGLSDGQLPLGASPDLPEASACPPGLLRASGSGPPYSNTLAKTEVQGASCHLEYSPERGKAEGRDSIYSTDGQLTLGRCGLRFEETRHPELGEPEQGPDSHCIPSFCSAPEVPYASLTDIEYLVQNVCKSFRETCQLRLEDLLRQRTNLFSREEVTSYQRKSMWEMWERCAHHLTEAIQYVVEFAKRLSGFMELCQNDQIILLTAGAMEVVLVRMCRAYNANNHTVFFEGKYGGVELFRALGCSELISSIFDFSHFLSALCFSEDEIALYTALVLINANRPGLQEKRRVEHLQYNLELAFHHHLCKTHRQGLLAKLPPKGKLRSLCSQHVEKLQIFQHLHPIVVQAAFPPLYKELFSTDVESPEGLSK
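Luminescence from a UAS-regulated Photinus luciferase reporter in stably transfected Drosophila Schneider cells is measured; decreased signal marks ROR gamma inhibition. Fusion expression is induced by 700 uM copper sulfate for 20 hr.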
VP16 counter = counter-screen for ROR gamma inhibitors: Gal4-VP16 reporter; Drosophila S2 Gal4-VP16 UAS-luciferase, luminescence, 20 h; Potency, µM (titrated, usually from 53.6 µM), for the others: top-dose activity, negative = inhibition, actives largely listed as inhibitors; 310,000 tested, 3.5% active;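 also: Gal4-VP16 expression switched on by copper sulfate through the metallothionein promoter; nearly all actives have a fitted effect of over 50% in size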
Starred values were filed as active, the others as inactive; ? = inconclusive; · = no result given; [ ] = dose if it differs, or a comment. Rows were chosen to be rich in hits. Some 6.4% of all compounds tested hit in one or more screens of this group. Calls follow the shape of the dose curve; as a rule, active = well fitted curve in the direction sought with a large enough effect; inconclusive = small, poorly fitted or top-dose-only effect, or another doubt; inactive = no such curve, though single readings can be large; an effect the other way counts as inactive or inconclusive. % is scaled to controls: 0 for no effect and ±100 for the full control effect; potency is read from the fitted curve at half-maximal effect.

SMILES | KinaseGlo FLuc | RORgamma inh | VP16 counter
Cc1ccc(SCC(CC(C)C)N2CCN(C)CCC2=O)cc1 (centres undefined) | · | -22.7% | -15.5%
CCOc1ccccc1CN1CCNC(=O)C1CC(=O)NC1CCCCC1 (centres undefined) | · | -8.5% | 0.7%
CC1C/C(=C/c2ccccn2)C(=O)/C(=C/c2ccccn2)C1 (centres undefined) | -0.2% | 2.82µM* | 1.41µM*
O=C(O)COc1ccc(/C=N/n2c(COc3ccccc3)nc3ccccc3c2=O)cc1 | · | 12.9% | 3.7%
Clc1nnc(NN=C2CCCC2)c2ccccc12 | -4.3% | 8.91µM* | ?
Cc1ccc(-c2nnn(C/C(N)=N/O)n2)cc1 | -0.9% | 2.82µM* | 2.82µM*
O=C(C1CCC1)N1CCN(c2ccc(C(F)(F)F)cc2[N+](=O)[O-])CC1 | · | 7.08µM* | 3.98µM*
CCCCCCc1c(C)nc(-n2[nH]c(C)c(CCO)c2=O)[nH]c1=O | -1.4% | 3.55µM* | 15.8µM*
CC(c1ccccc1)n1cc(C(=O)NCc2ccncc2)nn1 (centres undefined) | -0.2% | -8.0% | -9.8%
Cc1nc2cc(-c3cccc(F)c3)nn2c(C)c1CCC(=O)NC(C)CCc1ccco1 (centres undefined) | -1.4% | 11.2µM* | -2.3%
C/C(=C\C(=O)c1ccc(C)cc1)Nc1cccc(O)c1 | -5.6% | 6.31µM* | 3.55µM*
CCn1c(=N)n(CC(=O)c2cccc([N+](=O)[O-])c2)c2ccccc21 | 0.1% | -25.2% | -2.4%
CC(C)(C)c1ccc(C(=O)NC(=S)N2CCCCCC2)cc1 | · | 0.282µM* | 0.501µM*
NS(=O)(=O)c1ccc(NC(=S)NCc2ccccc2)cc1 | 3.0% | 12.7% | 6.3%
Clc1cccc(CNc2nc(-c3cccnc3)nc3ccccc23)c1 | · | -6.1% | -2.5%
CCOc1ccccc1CN1CCNC(=O)C1CC(=O)NCc1ccccn1 (centres undefined) | · | 11.2µM* | ?
C=CCn1c(O)c(C2=c3ccccc3=NC2=O)s/c1=N/c1nccs1 | -9.3% | -34.4% | -6.6%
CN1/C(=C\C=N\O)C(C)(C)c2ccccc21 | 4.3% | -19.2% | -18.5%
CO[C@H]1COC(=O)C/C=C\[C@H](C)[C@@H](OC)COC(=O)C/C=C\[C@@H]1C | · | -14.4%[10 µM] | -15.1%[10 µM]
Cc1ccc(F)cc1NC(=O)N1CCN(c2ccnc3cc(Cl)ccc23)CC1 | · | 6.9% | 0.4%
O=[N+]([O-])c1ccc(O)c(/C=N/Nc2ccc(Cl)nn2)c1 | -3.8% | 1µM* | 1.41µM*
Cc1ccc(NC(=O)c2cc3c(CO)cnc(C)c3oc2=Nc2cccc(C(N)=O)c2)cc1 | · | 3.2% | -0.1%
CCOC(=O)C1(CCc2ccccc2)CCN(C(=O)[C@@H]2C[C@@H](C)NC(=S)N2)CC1 | · | 11.2µM* | ?
CSc1nnc(C(C)(C)C)c(=O)n1/N=C/c1c(O)ccc2ccccc12 | · | 10µM* | ?
Cc1[nH]c(=O)[nH]c(=O)c1/C=N/NC(=O)[C@H](C)N | · | 112µM* | ?
SMILES | KinaseGlo FLuc | RORgamma inh | VP16 counter
NS(=O)(=O)c1ccc(CNC(=O)c2scc3c2CCCC3)cc1 | -2.1% | 9.9% | -3.3%
CC(CCc1ccccc1)NC(=S)NC(=O)c1ccco1 (centres undefined) | -0.6% | 11.2µM* | -69.8%
COc1ccccc1-c1ccc2ncnc(N3CCN(C)CC3)c2c1 | -3.3% | -1.7% | ?
CCCCNC(=O)CCCCCn1c(=O)[nH]c2cc(C(=O)OC)ccc2c1=O | -4.0% | -23.8% | -1.7%
Cc1cc(=O)oc2cc(NC(=O)[C@H](CCCCN)NC(=O)[C@H](CC3CCCCC3)NC(=O)OCC3c4ccccc4-c4ccccc43)ccc12 | · | 7.4% | -14.4%
COc1cc(C(=O)OCC(=O)Nc2ccc(OC(F)F)cc2)cc(OC)c1OC | · | ? | 10.3%
CCc1cc(=O)n2[nH]c(C)c(-c3ccc(OC)cc3)c2n1 | · | 8.5% | -6.3%
COc1ccc(C(=O)N2CCC3(CCCN(Cc4cc(C(F)(F)F)cc(C(F)(F)F)c4)C3)CC2)cc1 | -6.1% | -24.0% | -1.0%
S=c1[nH]nc(-c2ccccn2)n1/N=C/c1ccc(Cl)cc1 | · | 12.6µM* | -19.1%
CCOC(=O)c1c(NC(=O)COC(=O)c2nc(Cl)ccc2Cl)sc2c1CCC2 | 0.5% | ? | -7.5%
CCCc1ccc(Oc2c(-c3ccc(O)c(C)c3O)n[nH]c2C)cc1 | 2.6% | 17.8µM* | ?
COc1cccc(C(=O)Nc2ccc(-c3nc4ccccc4o3)c(O)c2)c1 | 2.1% | 5.01µM* | 7.08µM*
Cn1c(-c2ccccc2)n[nH]c1=S | · | ? | -8.6%
CC(=O)Nc1cccc(OCC(=O)NC(C)c2ccc3ccccc3c2)c1 (centres undefined) | · | 10.3% | -17.3%
COc1ccc2c(c1)C(=O)[C@H](OC(=O)Nc1ccc(C)c(Br)c1)[C@@H](c1ccc(OC)c(Br)c1)O2 | -1.0% | -2.4% | -2.4%
Cc1ccc(OCC(=O)NNC(=O)CSc2ncnc3sc(C)c(C)c23)cc1 | 1.7% | -14.8% | 4.1%
CCC1CCCCN1S(=O)(=O)c1ccc(NC(=O)c2ccncc2)cc1 (centres undefined) | · | 40.2% | ?
Cc1ccccc1C1=NC(C(F)(F)F)(C(F)(F)F)c2c(n(C)c(=O)n(C)c2=O)N1 | 2.6% | 22.2% | -1.0%
Cc1ccc(-c2n[nH]c3c2CCC3)cc1 | 14.6% | 0.0% | ?
O=C(/C=C/c1ccccc1Cl)c1cccnc1 | 11.6% | ? | ?
Cc1ccnc(NCc2cccc3ccccc23)c1 | · | 15.8µM* | ?
Cc1cc(C)nc(NC(=S)Nc2ccccc2)n1 | 1.6% | -2.3% | 3.9%
O=C(COC(=O)CCCSc1nc2ccccc2[nH]1)Nc1ccc(Cl)cc1 | 0.2% | 2.4% | -2.6%
COc1ccc(CCN2C(=O)C3C(C2=O)C2C=CC3C23CC3)cc1OC (centres undefined) | 2.9% | 6.6% | 2.5%
Cn1nc(-c2ccccn2)nc2c(=O)n(C)c(=O)nc1-2 | · | 0.447µM* | 0.562µM*
SMILES | KinaseGlo FLuc | RORgamma inh | VP16 counter
O=S(=O)(Nc1cc(O)cc2cccnc12)c1ccc(Cl)s1 | · | 3.98µM* | ?
CC(=O)Nc1ccc(OC[C@@H](O)CNC(C)C)cc1 | -0.2% | 4.5% | 0.5%
O=c1cc(-c2ccccc2)[nH]c2[nH]n(-c3ccccc3)c(=O)c12 | 0.0% | 12.9% | 11.8%
CC(=O)NC(=S)Nc1ccc(S(=O)(=O)Nc2ncccn2)cc1 | · | -8.8% | -8.7%
COc1ccc(NS(=O)(=O)c2ccc(-c3cnc(C4CC4)o3)cc2)cc1OC | · | ? | 7.08µM*
COC(=O)c1cc(-c2ccc(OC)cc2)n[nH]1 | -4.9% | -4.2% | 5.5%[10 µM]
Cc1ccccc1NCc1nnc2n1CCCCC2 | 0.1% | 10.8% | -4.4%
C/C(=N\NC(=S)NC1CCCCC1)c1ccc(Cl)c(Cl)c1 | · | 1.41µM* | 2.82µM*
CCCn1c(-c2cccs2)nc2ccccc21 | -3.3% | 4.47µM* | 17.8µM*
CCNc1ncc2nc(-c3cc(F)cc(F)c3)c(=O)n(CCc3ccccc3)c2n1 | · | 24.0% | -27.5%
Cc1cc(C)c(C(=O)/C=C/C=C/c2ccccc2)c(=O)[nH]1 | -2.6% | ? | 0.2%
CC(C)Cn1c(-c2ccc(F)cc2)n[nH]c1=S | -1.2% | 7.08µM* | 10µM*
Cc1ccc(S(=O)(=O)Nc2cnn(-c3ccccc3)c(=O)c2Cl)cc1 | -2.3% | -44.0% | -24.9%
COc1ncccc1-c1nnn(-c2ccc(F)cc2)n1 | · | 1.8% | -5.6%
CC1=C(C(=O)OCC2CCCO2)C(c2ccc(F)cc2)NC(=O)N1 (centres undefined) | -0.8% | 32.7% | -3.3%
CCc1ccccc1NC(=S)N(Cc1cccs1)C1CCCC1 | -1.1% | 11.2µM* | 14.8%[10 µM]
